Source: PubChem BioAssay (NCI)
About 83,000 compounds went through this panel and 20% of them were active in at least one assay; those are over-represented in the sample as a whole.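 A percent growth of 40 corresponds to 60% growth inhibition; 0 means no net growth; -100 means all cells died. Active threshold: below 10.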 Unmarked numbers belong to inactive results. Active and inactive are the calls of the source.

How the values were obtained:
Assay in all cases: NCI-60 one-dose screen, 48 h (100 = growth as untreated, 0 = no growth, -100 = all killed)
Settings in all cases: 10 µM unless noted
T-47D breast = system: T-47D breast
BT-549 breast = system: BT-549 breast
MDA-MB-435 melanoma = system: MDA-MB-435 melanoma
SW-620 colon = system: SW-620 colon
MCF7 breast = system: MCF7 breast
HCT-116 colon = system: HCT-116 colon
HCC-2998 colon = system: HCC-2998 colon
KM12 colon = system: KM12 colon

| SMILES | growth (T-47D breast) | growth (BT-549 breast) | growth (MDA-MB-435 melanoma) | growth (SW-620 colon) | growth (MCF7 breast) | growth (HCT-116 colon) | growth (HCC-2998 colon) | growth (KM12 colon) |
| --- | --- | --- | --- | --- | --- | --- | --- | --- |
| COC(=O)CCSC1=C(C)C(=O)c2ccccc2C1=O | 43.5% | 88.8% | 106% | 96.3% | 73.3% | 91.5% | 111% | 82.7% |
| CN1CCN(c2ccc(Nc3nc(NCCCNS(=O)(=O)c4ccccc4)c4sccc4n3)cc2)CC1 | 36.8% | 62.1% | 50.6% | 52.5% | 35.5% | 16.7% | 60.4% | 73.3% |
| Brc1cccc(-c2cc(-c3ccc4c(c3)OC=CO4)[nH]n2)c1 | 44.3% | 63.8% | -25.2% (active) | 31.5% | 10.1% | 23.3% | 59.8% | 38.1% |
| COc1ccc2[nH]cc(/C=N/Nc3ccnc4cc(Cl)ccc34)c2c1 | -53.6% (active) | -91.8% (active) | -90.8% (active) | -71.8% (active) | -69.1% (active) | -50.5% (active) | -89.4% (active) | -78% (active) |
| C#Cc1cc(OC)c(C(=O)Nc2ccc(F)cc2C(=O)Nc2cccc(S(=O)(=O)C(F)(F)F)c2)cn1 | 23.4% | 1.8% (active) | 10.2% | 5.83% (active) | 13.1% | 3.82% (active) | 47.8% | 4.44% (active) |
| CN1CCN(Cc2ccc(NC(=O)c3cncc(C#Cc4cnc5ccc(OCC6COC6)nn45)c3)cc2C(F)(F)F)CC1 | -1.42% (active) | -71.5% (active) | -92.3% (active) | -29.8% (active) | -70.8% (active) | -78.6% (active) | -77.4% (active) | -73.6% (active) |
| COc1cc(-c2nc(-c3ccccc3)[nH]c2-c2ccnc(NCCCNS(=O)(=O)c3ccc(C)cc3)n2)ccc1F | 57.3% | 119% | 68.5% | 108% | 65.4% | 72.3% | 153% | 90.1% |
| CS(=O)(=O)c1ccc(/C(=N/N=C(N)N)c2ccc(F)cc2)cc1 | 94.4% | 98% | 11.4% | 59.9% | 15.1% | 33.7% | 90.3% | 58.2% |
| O=C1c2ccccc2C23C(=C(c4cncnc4)c4ccccc42)CCCN13 (stereo not given) | 93.3% | 120% | 94.6% | 103% | 103% | 97.9% | 103% | 96.6% |
| C#Cc1nc(C(=O)NCCCCCCC(=O)NO)cs1 | -38.5% (active) | 50.3% | -34.9% (active) | 0.565% (active) | 6.97% (active) | -18.2% (active) | 25.9% | -7.86% (active) |
| O=C(CSc1nc2ccccc2c(=O)n1-c1ccc(Cl)cc1)N/N=C/c1ccc(Oc2ccc(Cl)cc2)cc1 | 30.1% | -17.7% (active) | 25.1% | 2.62% (active) | 15.5% | -67.8% (active) | 20.3% | 17.4% |
| CC1=C(C)C(=O)C(Nc2cccc(C(=O)OC(C)(C)C)c2)=C(Cl)C1=O | 4.99% (active) | 106% | 103% | 88.7% | 46.3% | 72.6% | 99% | 99.2% |
| COc1ccc2c(c1)c(-c1nnc(N)nc1-c1c[nH]c3ccc(F)cc13)cn2C | 46.5% | 53.5% | 3.37% (active) | 25.7% | 18.9% | 21.4% | 74.6% | 22.9% |
| C#CCOc1cccc(-c2nc(N)nc(Nc3ccccc3SSc3ccccc3Nc3nc(N)nc(-c4cccc(OCC#C)c4)n3)n2)c1 | 40.5% | 58.8% | 72.7% | 71.4% | 61.2% | 45.7% | 94.6% | 3.92% (active) |
| COC(=O)c1ccc(NC2=C(Cl)C(=O)C(C)=C(C)C2=O)cc1 | -25.9% (active) | 77.5% | 7.22% (active) | 35.5% | 35.9% | 32.4% | 71.1% | 6.69% (active) |
